The text below walks through data of publication PMC4336329 (PLoS ONE, 2015).

SMILES strings stand for the structures. In all, about 310,000 compounds went through this assay and about 14,000 (4.5%) showed an effect of 50% or more. Effects have a minus sign here. This excerpt belongs to a sample that is enriched for strong results.
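Note: peak tail current of the secondary pulse compared with the same well before compound.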

Chain of human ether-à-go-go-related gene (hERG) potassium channel (Q12809 whole entry, looked up): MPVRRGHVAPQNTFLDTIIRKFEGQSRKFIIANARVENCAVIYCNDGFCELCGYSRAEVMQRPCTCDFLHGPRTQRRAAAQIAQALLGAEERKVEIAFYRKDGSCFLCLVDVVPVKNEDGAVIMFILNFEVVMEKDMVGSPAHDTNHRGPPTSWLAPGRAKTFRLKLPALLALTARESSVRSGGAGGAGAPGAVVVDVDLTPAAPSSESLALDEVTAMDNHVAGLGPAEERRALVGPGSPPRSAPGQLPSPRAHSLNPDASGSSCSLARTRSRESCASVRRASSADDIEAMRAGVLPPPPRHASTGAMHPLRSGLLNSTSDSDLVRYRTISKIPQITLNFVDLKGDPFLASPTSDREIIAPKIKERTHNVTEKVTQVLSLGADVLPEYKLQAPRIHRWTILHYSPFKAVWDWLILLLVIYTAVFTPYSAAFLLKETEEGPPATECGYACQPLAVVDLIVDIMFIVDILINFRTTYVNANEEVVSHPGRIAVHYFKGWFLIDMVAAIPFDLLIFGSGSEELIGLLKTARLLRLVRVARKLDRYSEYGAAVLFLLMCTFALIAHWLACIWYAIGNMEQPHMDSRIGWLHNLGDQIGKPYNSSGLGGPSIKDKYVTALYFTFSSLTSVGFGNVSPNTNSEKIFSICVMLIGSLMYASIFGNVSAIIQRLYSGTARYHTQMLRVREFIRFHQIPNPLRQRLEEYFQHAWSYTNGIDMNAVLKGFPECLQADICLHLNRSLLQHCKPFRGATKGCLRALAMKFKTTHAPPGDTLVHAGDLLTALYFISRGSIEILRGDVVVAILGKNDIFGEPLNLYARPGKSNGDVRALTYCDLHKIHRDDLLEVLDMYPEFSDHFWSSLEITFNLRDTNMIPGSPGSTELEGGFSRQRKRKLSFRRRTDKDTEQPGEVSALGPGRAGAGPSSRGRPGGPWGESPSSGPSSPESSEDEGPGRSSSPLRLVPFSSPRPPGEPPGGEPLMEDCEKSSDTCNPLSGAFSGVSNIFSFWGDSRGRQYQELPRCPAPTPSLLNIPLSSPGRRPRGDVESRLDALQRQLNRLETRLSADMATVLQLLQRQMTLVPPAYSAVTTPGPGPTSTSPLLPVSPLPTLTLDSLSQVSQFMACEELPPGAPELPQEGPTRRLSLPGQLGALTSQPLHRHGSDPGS

This assay addresses human ether-à-go-go-related gene (hERG) potassium channel (human, UniProt Q12809). Put plainly: primary screen, population patch clamp on CHO cells stably expressing hERG; higher = less effect of the substance.
Consider `O=C(c1cc([N+](=O)[O-])ccc1N1CCOCC1)N1CCN(c2ccc([N+](=O)[O-])cc2)CC1`, for which the “hERG current change (%, negative = inhibition) at 10uM” value is given as -79.8%. With `O=C1COc2ccc(C(=O)COC(=O)CNC(=O)c3ccccc3)cc2N1` the figure was -4.81%; with `CC(C)C[C@H]1CN=C(Nc2ccccc2)N1CCC(C)c1ccccc1` (some centres unmarked), -67%. Take `CC(c1ccccc1)n1c(-c2ccc(Cl)cc2)n[nH]c1=S` (centres unmarked): the “hERG current change (%, negative = inhibition) at 10uM” value is given as 13.9%. Then `Cc1sc(NC(=O)Cn2[nH]c(=O)c3ccccc3c2=O)nc1-c1ccccc1`, with 11.6%; and `O=C(CCn1cccc1)NC1CCCc2ccccc21` (centres unmarked), with 4.95%; and `COc1ccc2[nH]cc(C(=O)CN3CCN(C4CCCCC4)CC3)c2c1`, with -54.8%. With `COc1ccc(Br)cc1C1Nc2cccc3cccc(c23)N1` the figure was 20.2%; with `COCCNC(=O)C(c1ccc(O)cc1)N(Cc1ccco1)C(=O)CCC(=O)Nc1ccccn1` (centres unmarked), 23.8%; with `C=C(C)CSc1nnc(-c2ccccc2)n1N`, -1.72%. For `CC(C)(C)c1ccc(C(=O)NCCCn2ccnc2)cc1.Cl`, the “hERG current change (%, negative = inhibition) at 10uM” value is -11%. As for `Cc1cc(C)c2c(CN3CCN(C)CC3)cc(=O)oc2c1`, the “hERG current change (%, negative = inhibition) at 10uM” value is recorded as -73.3%. Then `Cc1ccc(C(=O)O/N=C(\N)Cc2cccs2)c(Cl)c1`, with 0.558%; and `OCC1(Cc2ccc(Cl)cc2)CCN(Cc2ccc(Oc3ncccn3)cc2)CC1`, with -74.1%.

Take `CCN(CC)CCNC1=NCCn2c1cc1cc(OC)ccc12.Cl`: the “hERG current change (%, negative = inhibition) at 10uM” value was -66.6%. With `O=C(N/N=C/c1ccc[nH]1)c1ccccc1[N+](=O)[O-]`, the “hERG current change (%, negative = inhibition) at 10uM” value is 19.9%. With `Cn1c(Cl)c(/C=N/OC(=O)c2ccc(Cl)cc2)c2ccccc21` the figure was -5.13%; with `CC[C@@H](CCC=C(C)C)C(=O)N(Cc1ccccc1)c1ccccc1`, 3.94%.

Turning to `C=CCn1c(SCC(=O)Nc2ccc3c(c2)OCO3)nnc1-c1ccccc1`, the “hERG current change (%, negative = inhibition) at 10uM” value was -34.7%.

`CCn1c(Cc2ccccc2)nnc1SCC(=O)Nc1ccccc1F`: the “hERG current change (%, negative = inhibition) at 10uM” value was determined as -5.46%.

For the compound `Cc1ccc(C(=O)N(CN2CCCC2=O)c2ccccc2)cc1`, the “hERG current change (%, negative = inhibition) at 10uM” value is recorded as -1.3%. Then `CCC1=NN(C(=O)Cc2ccccc2)C(O)(c2ccncc2)C1` (centres unmarked), with 28.9%; and `COc1ccc(-n2cc(CNCCCN3CCCC3=O)c(-c3ccccc3Cl)n2)cc1`, with -60.9%; and `CCc1cc(S(=O)(=O)N2CCN(C(=O)c3ccco3)CC2)ccc1OC`, with 1.76%. Take `Cc1ccc(-c2ccc(CCC(=O)O)o2)cc1`: the “hERG current change (%, negative = inhibition) at 10uM” value was 14.5%. Regarding `COc1ccc([C@@H]2CC=C(C(=O)O)CN2S(=O)(=O)c2ccc(Cl)cc2)cc1`, the “hERG current change (%, negative = inhibition) at 10uM” value is reported as 7.54%. On to `Cc1[nH]c2ccccc2c1C(=O)CN1CCCC1`, for which the “hERG current change (%, negative = inhibition) at 10uM” value was 5.09%.

In the case of `O=C(NCCCN1CCCC1=O)c1csc2ccccc12`, the “hERG current change (%, negative = inhibition) at 10uM” value is on record as -28.2%. With `CN(C)S(=O)(=O)c1cccc(NC(=O)CSc2nc3ccccc3[nH]2)c1` the figure was -22.2%; with `COc1cccc(Oc2coc3cc(OC(=O)N4CCOCC4)ccc3c2=O)c1`, -4.27%; with `COC(=O)c1ccc(N2CCN(C(=O)C3CC3)CC2)c([N+](=O)[O-])c1`, -7.61%. Then `COc1ccccc1-c1nnc(SC(C(=O)c2c[nH]c3ccccc23)c2ccccc2)n1C` (centres unmarked), with 20.8%. Then `Nc1nc2ccccc2n1/N=C/c1ccc(-c2ccccc2)o1`, with -11.8%; and `O=C(CNS(=O)(=O)c1ccccc1)OCC(=O)c1ccc([N+](=O)[O-])cc1`, with -3.22%.

As for `COc1cccc(N2CCN(C(=O)CC(C)(C)CC3=NS(=O)(=O)c4ccccc4N3)CC2)c1`, the “hERG current change (%, negative = inhibition) at 10uM” value turned out to be -6.09%. With `CN1C[C@@H]2C[C@@H](C3=Cc4cc(Cl)ccc4OC3)N3CCC[C@@]23C1=O`, the “hERG current change (%, negative = inhibition) at 10uM” value is reported as -32.7%. With `COCCn1nnnc1C(c1ccc(OC)cc1OC)N1CCN(c2ccccc2F)CC1.Cl` (centres unmarked) the figure was -9.23%; with `CCOc1cc(/C=C2\C(=O)N(c3nc(-c4ccc(Br)cc4)cs3)N=C2c2ccccc2)ccc1O`, 4.44%.

With `O=C(NCCN1CCN(c2ccccc2)CC1)Nc1ccccc1Br`, the “hERG current change (%, negative = inhibition) at 10uM” value is given as -52.1%.

For `C=CCN(c1ccccc1)S(=O)(=O)c1cccc(C(=O)NCC(c2ccc(F)cc2)N2CCOCC2)c1` (centres unmarked), the “hERG current change (%, negative = inhibition) at 10uM” value is on record as -29.6%. Then `C/C(Cl)=C/Cn1c(SCC(C)C)nc2c1c(=O)[nH]c(=O)n2C`, with 15.2%; and `CCCc1nc(SCC(=O)NCc2ccco2)c2c(=O)n(C)c(=O)n(C)c2n1`, with 0.943%; and `CCCCOc1ccc(CN2CCC(O)CC2)cc1`, with 3.42%. With `COc1ccc(CCNC(=O)c2cccc3ccccc23)cc1OC` the figure was 7.77%. With `COCCNS(=O)(=O)c1ccc(OCC(=O)N2CCc3ccccc3C2)c(Cl)c1` the figure was -43.5%.

As for `O=[N+]([O-])c1ccccc1S(=O)(=O)NCc1ccc(F)cc1`, the “hERG current change (%, negative = inhibition) at 10uM” value is 7.19%.

With `O=C(COC(=O)/C=C/c1ccc([N+](=O)[O-])cc1)NCc1ccccc1`, the “hERG current change (%, negative = inhibition) at 10uM” value is recorded as 2.07%. For the compound `CC1CCN(CCc2nc3cc(NC(=O)COc4ccc([N+](=O)[O-])cc4)ccc3n2C)CC1`, the “hERG current change (%, negative = inhibition) at 10uM” value was -68.4%. For `CN1CCN(c2ccc(C(=O)c3ccccc3)cc2[N+](=O)[O-])CC1`, the “hERG current change (%, negative = inhibition) at 10uM” value is -53.1%. For the compound `O=C(CC1C(=O)NCCN1Cc1ccc(F)c(F)c1)NCCCn1ccnc1` (centres unmarked), the “hERG current change (%, negative = inhibition) at 10uM” value worked out at 19%.
